Screens as filed in PubChem BioAssay.
Shown are actives, neighbours in structure and some others; about 10% of the full set was active somewhere.
CtBP-E1A inh: CtBP/E1A binding inhibition | AID 651724 | AlphaScreen GST-E1A/His-CtBP binding, 1536-well; active compounds read low | activity change, % (no concentration beside the values) | actives 0.49% (n = 340,000); in the data active means activity change below about -65%; inconclusive means mostly about -30% to -63%; further: on the % scale 0 is the no-effect control and ±100 the full control effect
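Steps: dispense buffer (Tris pH 8.0, NaCl 300 mM, TCEP 1 mM, BSA, Tween 20); add 5X protein mix (GST-E1A, His-CtBP, 125 nM each); pin 23 nL compound; 2 h at 37 °C, dark; add 5X beads (50 ug/mL); 1 h; read.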
JMJD2A Tudor inh: inhibitors of human JMJD2A Tudor domain; AID 504339; Potency, µM (doses to about 114 µM), for the others: at the top dose activity change, negative = inhibition, most hits filed as inhibitors; actives 4.4% (n = 390,000); AlphaScreen JMJD2A-Tudor / H3K4me3 peptide binding; O75164; further: potency means the concentration at half of the fitted maximal effect; on the % scale 0 is the no-effect control and ±100 the full control effect; nearly all actives have a fitted effect of over 50% in size
Six1-Eya2 blk: blocks human Six1 binding to Eya2 | Q15475+O00167 | AlphaScreen GST-Six1/His-Eya2 binding, biochemical; active compounds read low | activity change, % (no concentration beside the values) | actives 0.56% (n = 360,000); in the data active means activity change below about -65%; inconclusive means mostly about -30% to -63%; further: on the % scale 0 is the no-effect control and ±100 the full control effect
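Homogeneous AlphaScreen proximity assay pairing GST-Six1 with His-tagged Eya2 (added as 5X mix: 250 nM and 500 nM) in 50 mM Tris pH 8.0, 300 mM NaCl, 1 mM TCEP. Glutathione donor and nickel acceptor beads; 1 h, 37 °C, dark.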
HP1b chromo inh: blocks HP1-beta chromodomain binding to methylated histone tails | P83916 | AlphaScreen HP1-beta / biotin-H3K9me3 peptide binding | Potency, µM (highest dose often 114 µM), without a hit: at the highest dose activity change, negative = inhibition, actives largely listed as inhibitors | actives 0.56% (n = 390,000); further: potency means the concentration at half of the fitted maximal effect; nearly all actives have a fitted effect of over 70% in size
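AlphaScreen: HP1-beta (50 nM) preformed 30 min with biotin-H3(1-18)K9me3 peptide (50 nM) in PBS pH 7.4, 0.01% Tween-20. Compound added for 30 min at RT, then streptavidin donor/nickel chelate acceptor beads (10 ug/mL) for 30 min.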
BAZ2B block: inhibitors of human BAZ2B bromodomain | Q9UIF8 | AlphaScreen BAZ2B-H3K14Ac peptide displacement | Potency, µM (highest dose often 114 µM), for the others: at the highest dose activity change, negative = inhibition, most hits filed as inhibitors | actives 4.4% (n = 360,000) | AID 504333; further: potency means the concentration at half of the fitted maximal effect; on the % scale 0 is the no-effect control and ±100 the full control effect; nearly all actives have a fitted effect of over 60% in size
Target sequence (Q9UIF8 whole entry, looked up): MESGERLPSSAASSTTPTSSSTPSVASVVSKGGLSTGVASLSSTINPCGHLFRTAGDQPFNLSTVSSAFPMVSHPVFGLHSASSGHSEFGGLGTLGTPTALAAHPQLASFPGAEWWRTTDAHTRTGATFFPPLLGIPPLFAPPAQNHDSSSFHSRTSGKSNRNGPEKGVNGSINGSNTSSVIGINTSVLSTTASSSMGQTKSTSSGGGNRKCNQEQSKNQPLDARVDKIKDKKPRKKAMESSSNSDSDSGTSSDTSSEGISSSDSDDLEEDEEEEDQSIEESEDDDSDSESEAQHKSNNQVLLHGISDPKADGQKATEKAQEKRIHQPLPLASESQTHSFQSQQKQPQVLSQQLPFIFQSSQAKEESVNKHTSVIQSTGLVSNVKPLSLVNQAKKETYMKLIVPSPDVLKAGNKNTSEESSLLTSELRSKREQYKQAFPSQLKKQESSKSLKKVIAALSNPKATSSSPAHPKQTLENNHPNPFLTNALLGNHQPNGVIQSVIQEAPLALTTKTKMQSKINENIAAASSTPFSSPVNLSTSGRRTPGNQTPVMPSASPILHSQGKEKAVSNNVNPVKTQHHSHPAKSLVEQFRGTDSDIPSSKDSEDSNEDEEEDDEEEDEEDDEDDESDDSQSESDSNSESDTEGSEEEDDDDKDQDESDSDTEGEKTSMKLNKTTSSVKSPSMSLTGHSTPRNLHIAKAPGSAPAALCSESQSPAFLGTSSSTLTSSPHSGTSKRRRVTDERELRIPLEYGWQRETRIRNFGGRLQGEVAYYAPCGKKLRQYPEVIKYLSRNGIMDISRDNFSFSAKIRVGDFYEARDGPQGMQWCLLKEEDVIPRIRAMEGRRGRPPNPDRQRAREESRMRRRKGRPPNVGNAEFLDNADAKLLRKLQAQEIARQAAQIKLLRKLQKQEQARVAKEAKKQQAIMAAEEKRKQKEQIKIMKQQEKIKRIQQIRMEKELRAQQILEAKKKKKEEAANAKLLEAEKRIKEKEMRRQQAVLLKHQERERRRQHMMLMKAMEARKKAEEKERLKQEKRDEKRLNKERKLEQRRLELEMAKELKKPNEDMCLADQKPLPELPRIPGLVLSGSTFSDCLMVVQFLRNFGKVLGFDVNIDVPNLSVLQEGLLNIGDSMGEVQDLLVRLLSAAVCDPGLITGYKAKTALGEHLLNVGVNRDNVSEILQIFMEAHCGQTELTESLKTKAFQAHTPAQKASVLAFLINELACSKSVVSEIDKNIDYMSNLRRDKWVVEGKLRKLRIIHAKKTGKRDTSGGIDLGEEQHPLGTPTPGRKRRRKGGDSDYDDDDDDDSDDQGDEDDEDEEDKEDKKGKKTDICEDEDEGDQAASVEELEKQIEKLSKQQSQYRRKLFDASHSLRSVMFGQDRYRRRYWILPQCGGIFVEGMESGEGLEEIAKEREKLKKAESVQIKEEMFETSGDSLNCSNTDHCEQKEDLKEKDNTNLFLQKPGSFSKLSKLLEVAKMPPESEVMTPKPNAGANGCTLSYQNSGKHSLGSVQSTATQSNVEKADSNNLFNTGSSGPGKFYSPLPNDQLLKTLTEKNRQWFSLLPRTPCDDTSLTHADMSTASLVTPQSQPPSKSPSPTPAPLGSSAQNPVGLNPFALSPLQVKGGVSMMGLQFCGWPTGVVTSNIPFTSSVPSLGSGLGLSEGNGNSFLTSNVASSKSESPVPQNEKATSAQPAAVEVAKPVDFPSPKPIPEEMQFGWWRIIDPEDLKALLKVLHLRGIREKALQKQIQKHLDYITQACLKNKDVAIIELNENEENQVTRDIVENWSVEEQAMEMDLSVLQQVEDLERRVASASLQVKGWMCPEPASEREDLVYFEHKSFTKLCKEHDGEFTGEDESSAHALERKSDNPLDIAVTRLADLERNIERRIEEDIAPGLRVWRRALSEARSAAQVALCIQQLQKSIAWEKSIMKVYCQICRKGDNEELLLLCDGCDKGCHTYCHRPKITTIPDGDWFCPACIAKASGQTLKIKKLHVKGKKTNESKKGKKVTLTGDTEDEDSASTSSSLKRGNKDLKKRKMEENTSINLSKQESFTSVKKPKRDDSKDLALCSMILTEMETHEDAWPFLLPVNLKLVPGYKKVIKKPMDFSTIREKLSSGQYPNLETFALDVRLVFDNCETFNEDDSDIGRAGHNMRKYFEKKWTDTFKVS
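Inhibition is scored as reduced AlphaScreen emission. The BAZ2B/b-H3(5-23)K14Ac complex (50 nM each) in PBS pH 7.4, 0.01% Tween-20 meets compound (up to 110 uM) for 30 min at RT before bead addition.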
G9a inh: blocks human histone lysine methyltransferase G9a. Q96KQ7. G9a H3K9 monomethylation, AlphaScreen, 2 h. Potency, µM (doses to about 102 µM), inactives show at the top dose activity, negative = inhibition, usual class: inhibitors. actives 8.8% (n = 350,000). AID 504332; further: potency means the concentration at half of the fitted maximal effect; on the % scale 0 is the no-effect control and ±100 the full control effect; nearly all actives have a fitted effect of over 75% in size
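Chemiluminescent proximity detection of H3K9 monomethylation, read after 10 min bead incubation in the dark. Reaction: 20 nM G9a, 500 nM biotin-H3K9 peptide, 20 uM SAM cofactor, 2 h, room temperature, following 15 min enzyme-compound preincubation.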
The depositor's hits bear a star; ? = inconclusive; . = not tested or not shown; ! = not confirmed by another sample; [ ] = another dose, or the depositor's remark. Unless noted, the call rests on the fitted dose curve; in most records, active means well fitted inhibition curve with a large enough effect; inconclusive means small, poorly fitted or top-dose-only effect; inactive means no such curve, though single readings can be large or run the other way.

SMILES	CtBP-E1A inh	JMJD2A Tudor inh	Six1-Eya2 blk	HP1b chromo inh	BAZ2B block	G9a inh
CCN1CCN(CC(=O)Nc2ccc(S(=O)(=O)N3C(C)CCCC3C)cc2)CC1 (stereo unspecified)	3	-5%	0	31%	-9%	-3%
OCC1OC(n2cnc3c(NCc4ccccc4O)ncnc32)C(O)C1O (stereo unspecified)	13	-1%	1	41%	.	.
COc1cccc(CNC(=O)CN(C)S(=O)(=O)c2ccc3[nH]c4c(c3c2)CCCC4)c1	.	?	.	-2%	-34%	13µM*
COc1ccc(OC)c(CNC(=O)CN(c2ccc(C)cc2)S(=O)(=O)N(C)C)c1	.	-21%	.	24%	-16%	-6%[59 µM]
CCC(=O)Nc1nc2ccccc2n1CCN1CCOCC1	3	3.2µM*	7	-10%	.	?
CC[C@H](C)[C@@H]1NC(=O)[C@@H](CC(C)C)NC(=O)[C@H](C(C)C)NC(=O)[C@H]2CSSC[C@H](NC1=O)C(=O)N2	1	.	4	.	.	.
CN(C)CCN(C(=O)CN1C(=O)c2ccccc2C1=O)c1nc2cc3c(cc2s1)OCO3	4	-29%	-13	5%	89µM*	?
COCC(C)Nc1ccc(S(=O)(=O)N2CCCC2)cc1[N+](=O)[O-] (stereo unspecified)	0	-17%	-6	-9%	-17%	21%[59 µM]
COc1cc(C(=S)N2CCOCC2)ccc1OC(=O)/C=C/c1ccco1	-16	-26%	-10	21%	.	?
O=C(Nc1ccccc1)OC[C@@H]1C=CS(=O)(=O)N1Cc1ccc(Br)cc1	-1	.	1	.	.	.
COc1cc(OC)cc(C(=O)N2CCN(C(=O)COc3ccccc3)CC2)c1	.	6%	.	23%	1%	5%[59 µM]
O=C(NN1C(=O)/C(=C/C=C/c2ccco2)SC1=S)c1ccncc1	-25	14µM*	?	13µM*	5.6µM*	4µM*
Cc1nnc(SCc2cc(=O)n3cccc(C)c3n2)s1	.	-7%	.	27%[57 µM]	13%	3%[59 µM]
COc1cc2ccccc2cc1C(=O)N1CCN(c2ccccc2O)CC1	.	-31%	-7	13%	-6%	-7%[12.7 µM]
Cc1cccn2c(=O)c3cc(C(N)=S)c(=N)n(CCCN4CCOCC4)c3nc12	-27	-31%	-25	26%	-33%	45µM*
COc1ccccc1CN1CCCC(C(=O)N(C)Cc2ccccc2)C1 (stereo unspecified)	7	3.2µM*	0	?	0%	?
CCCCNC(=O)N1CCN(Cc2cccc(F)c2)CC1	-4	-9%	2	34%	10%	5%
Cc1ccc(-c2c3c(=O)n(C)c(=O)n(C)c3cn2Cc2cccnc2)cc1	11	-20%	8	47%	11%	7.9µM*
CCc1ccc(N2C(=O)c3cc(N4CCOCC4)c([N+](=O)[O-])cc3C2=O)cc1	.	.	.	.	6%	-9%[59 µM]
Cc1ccc(S(=O)(=O)NC(=O)c2ccc(Br)o2)cc1	6	-20%	0	35%	1%	35µM*!
O=C1C=C(O)c2c(O)cc(O)c(O)c2C1=O	?	1.6µM*	?	?	.	.
CCCCNC(=O)CN1CCN(c2ncc(NC(=O)c3ccc(Cl)cc3)cc2C(=O)O)CC1	.	79µM*	.	-31%	50µM*	?
COc1ccc(C(CC(=O)Nc2cc(Cl)c(OC)cc2OC)N2Cc3ccccc3C2=O)cc1 (stereo unspecified)	.	-16%	.	20%	-15%	-33%[59 µM]
Cc1ccc(NC(=S)NCCc2c[nH]c3ccccc23)c(C)c1	.	?	-2	-9%	35µM*	?
COc1ccc(CC(=O)Nc2ccc(C(=O)Nc3nccs3)cc2)cc1OC	-74*	-10%	-81*	11%	-16%	?
SMILES	CtBP-E1A inh	JMJD2A Tudor inh	Six1-Eya2 blk	HP1b chromo inh	BAZ2B block	G9a inh
CCC1Sc2ccc(S(=O)(=O)CCC(=O)Nc3cccc(Br)c3)cc2NC1=O (stereo unspecified)	-3	25µM*	-4	?	?	-6%[59 µM]
Cc1cc(C)c(-c2cc(NC(=O)COC(=O)c3ccc(C#N)cc3)n(-c3ccccc3)n2)cc1C	-1	-11%	-9	28%	-33%	32µM*
Cc1ccnc(NC(=S)NC(=O)c2ccco2)c1	8	-19%	-2	31%	-35%	-13%
O=C(O)C1Cc2c([nH]c3ccccc23)C(c2ccc3c(c2)OCO3)N1 (stereo unspecified)	13	?	-7	5%	-29%	35µM*
N#CCN(C(=O)CSc1nnc(C2CC2)n1C1CC1)c1ccccc1	-13	.	8	.	.	.
CC(C)[C@@H]1NC(=O)c2cc([N+](=O)[O-])cc(I)c2OCC[C@@H](C(N)=O)NC(=O)[C@H](CCC(=O)O)NC1=O	.	-15%	-1	29%	?	45µM*
Cc1ccccc1N1Cc2ccccc2C1	3	-13%	1	52%	?	7.9µM*
Cc1cc(N)ccc1NC(=O)CN1CCCC1	-5	22µM*	2	?	50µM*	25µM*
CCOCCCNC(=O)c1cc(=O)[nH]c2ccc(S(=O)(=O)N3CCCC3)cc12	.	3%	.	53%	5%	1%[59 µM]
Cc1ccc(-c2cc(C(=O)NCc3ccco3)c3ccccc3n2)s1	1	-32%	1	23%	?	50µM*
O=C(c1cccc(Cl)c1)N1CCN(Cc2ccncc2)CC1	-1	?	4	?	50µM*	35µM*
Cc1ccc(S(=O)(=O)c2nc(-c3ccco3)oc2N2CCC(C)CC2)cc1	-10	?	-10	-6%	10µM*	.
CN(c1ccc(F)cc1)S(=O)(=O)c1ccc2[nH]cc(C(=O)O)c(=O)c2c1	0	-28%	-5	29%	-34%	?
COc1ccc(-c2ccc(-c3noc(-c4ccco4)n3)c(OC)n2)cc1	2	3%	5	39%	4%	0%[59 µM]
